Data published in PubChem BioAssay.
Where “and” joins values, the source holds several entries; their conditions need not be identical. Identical values can stand only once. Calls of active or inactive are those of the source.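 How the source made its calls, unless noted: active means thallium flux through the channel raised or lowered by more than 3 SD from vehicle-only wells, actives on both sides; inactive means the rest.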

What was measured:
[1] = stimulators of nuclear beta-catenin in C2C12, primary screen, imaging, WNT3A-conditioned medium, mouse C2C12, NPC library (AID 1117326; in the data active means nuclear beta-catenin stimulation mostly above about 4.2%, no sharp cut-off; inactive means mostly below about 10%); details: stronger effect = higher value
[2] = stimulators of insulin release from INS-1E, primary screen, cell-based, 5 mM glucose, NPC library (AID 1117329;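 active means compound raises insulin release from rat beta cells at 5 mM glucose, no numeric limit stated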); details: rat INS-1E insulin secretion, at 10 µM, stronger effect = higher value
[3] = growth inhibition of GSK3B-pretreated HCT116 cells – cell-based, CellTiter-Glo, 0.2 to 20 µM (AID 1117336;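 active means compounds lowering colon cancer cell viability after pretreatment blocking the GSK3B kinase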); details: HCT116 viability after GSK3B inhibitor, at 20 µM, stronger effect = higher value
[4] = inhibition of endothelial tube formation, primary screen, imaging, VEGF stimulated, CD31 staining, tube area, NPC library (AID 1117340;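 active means compound that reduces growth-factor-driven endothelial tube area in a mixed cell culture, no cutoff stated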); details: VEGF-stimulated ADSC/ECFC co-culture, at 10 µM, stronger effect = higher value
[5] = glucagon-like peptide 1 release enhancers, primary assay, NCI-H716 cell line, NPC library (AID 1117341;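 active means compound raises GLP1 secretion from the human gut endocrine cells, with no numeric limit stated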); details: NCI-H716 cells, at 10 µM, stronger effect = higher value
[6] = HCT116 colon cancer cell growth inhibition, primary screen, CellTiter-Glo luminescence, NPC library (AID 1117342;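 active means compounds that lower survival of HCT116 colon cancer cells in the luminescence readout, no numeric limit stated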); details: at 20 µM (top of the series)
[7] = CellTiter-Glo luminescent readout of SW480 viability loss, NPC library primary (AID 1117343;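 active means compounds that lower viability of the colon cancer cells in the luminescence readout, with no numeric limit stated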); details: CellTiter-Glo luminescence; at 20 µM (top of the series)
[8] = decreased DLD-1 cellular survival, CellTiter-Glo luminescent readout, NPC compound collection, primary HTS (AID 1117346;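 active means compounds that lower survival of DLD-1 colon cancer cells in the luminescence readout, no cutoff given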); details: DLD-1 viability, CellTiter-Glo luminescence; at 20 µM (top of the series)
[9] = target: 6-phosphogluconate dehydrogenase, decarboxylating (Homo sapiens) (UniProt P52209); assay: 6PGD enzyme inhibitors, primary screen, biochemical, human, recombinant enzyme, NADPH absorbance (AID 1159550;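 active means at least 20% inhibition of 6-phosphogluconate dehydrogenase activity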); details: recombinant 6PGD, NADPH absorbance 341 nm; at 10 µM; stronger effect = higher value
Sequence of 6-phosphogluconate dehydrogenase, decarboxylating (Homo sapiens) (P52209 whole entry, looked up): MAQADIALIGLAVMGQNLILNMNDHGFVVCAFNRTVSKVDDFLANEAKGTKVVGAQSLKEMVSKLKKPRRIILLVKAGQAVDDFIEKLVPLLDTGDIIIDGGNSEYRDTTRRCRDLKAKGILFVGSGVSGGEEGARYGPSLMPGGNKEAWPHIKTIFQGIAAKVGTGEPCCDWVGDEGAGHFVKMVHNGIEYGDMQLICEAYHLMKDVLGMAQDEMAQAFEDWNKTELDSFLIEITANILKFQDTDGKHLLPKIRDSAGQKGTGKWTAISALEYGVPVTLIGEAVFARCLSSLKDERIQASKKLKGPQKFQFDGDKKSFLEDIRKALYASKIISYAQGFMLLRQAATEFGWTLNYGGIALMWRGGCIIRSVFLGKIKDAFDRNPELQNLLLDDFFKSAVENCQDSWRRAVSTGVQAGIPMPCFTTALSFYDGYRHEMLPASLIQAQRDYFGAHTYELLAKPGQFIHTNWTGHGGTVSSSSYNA

[10] = differential killing of epithelial or mesenchymal cells, primary screen, imaging, PC-3E GFP, TEM4-18 mCherry, co-culture (AID 1345086;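 active means compounds killing one labelled cell type while sparing the other, by normalised counts and ratio limits, not self-fluorescent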;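 on all read-outs here: cells exposed to compound for 72 h before imaging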;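 on red/green cell ratio (normalised): normalised mesenchymal count divided by normalised epithelial count so high means epithelial killing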); details: imaging cell counts, at 1 µM; for red/green cell ratio (normalised): actives lie on both sides, counts scaled to control wells, 1 = unselective
[11] = survival rescue of mitochondrial mutant cells in low glucose, primary screen, MELAS cybrids, Rieske KO mouse fibroblasts, CellTiter-Glo (AID 1508586;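 active means mean z-score across replicates of 1.96 or higher in either the MELAS or the Rieske mutant cell line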;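 further: z relative to plate mean and SD of compound and empty wells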)
F380Y = assay: modulators of BK channel variants, profiling panel, selectivity assay, cell-based, U2OS BacMam, thallium flux, beta subunits (AID 1259406); details: at 30 µM;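 further: initial slope of Thallos dye fluorescence rise after thallium is added; log ratio against the mean of 0.3% DMSO vehicle wells on the same plate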
F380Y/beta1 = assay: as above; details: at 30 µM
F380Y/beta2Delta = assay: as above; details: at 30 µM
F380Y/beta4 = assay: as above; details: at 30 µM
[12] = target: Calcium-activated potassium channel subunit alpha-1 (Homo sapiens) + Leucine-rich repeat-containing protein 26 (Homo sapiens) (UniProt Q12791+Q2I0M4); assay: as above; details: F380Y/Slo1WT/gamma1, at 30 µM
Sequence of Calcium-activated potassium channel subunit alpha-1 (Homo sapiens) + Leucine-rich repeat-containing protein 26 (Homo sapiens) (Q2I0M4 whole entry, looked up, one chain of several): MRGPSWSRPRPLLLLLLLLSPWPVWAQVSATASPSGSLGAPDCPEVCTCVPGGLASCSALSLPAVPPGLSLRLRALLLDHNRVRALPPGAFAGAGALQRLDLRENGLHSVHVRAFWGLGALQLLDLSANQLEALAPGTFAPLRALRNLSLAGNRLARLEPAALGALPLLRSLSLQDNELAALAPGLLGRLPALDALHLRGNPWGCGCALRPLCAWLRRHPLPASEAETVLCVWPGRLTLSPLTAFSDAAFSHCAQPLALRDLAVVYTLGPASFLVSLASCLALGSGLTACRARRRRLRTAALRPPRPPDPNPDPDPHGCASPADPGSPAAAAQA

R275C = assay: as above; details: at 30 µM
R275C/beta1 = assay: as above; details: at 30 µM
[13] = measured here: epithelial PC-3E GFP cell survival
[14] = measured here: mesenchymal TEM4-18 mCherry cell survival
[15] = MELAS cybrid survival, CellTiter-Glo 48 h, stronger effect = higher value
[16] = Rieske KO mouse fibroblast survival, CellTiter-Glo 72 h

CC(C)Cc1ccc(C(C)C(=O)O)cc1 (stereo unspecified)
nuclear beta-catenin stimulation ([1]; at 10 µM): 0.3% (inactive) | nuclear beta-catenin stimulation ([1]; stimulation, at 2 µM): 1.7% | insulin secretion stimulation [2]: -2.6% (inactive) | viability decrease [3]: -2.1% (inactive) | tube area decrease [4]: 0.9% (inactive) | GLP1 secretion stimulation [5]: 0.1% (inactive) | inhibition of viability [6]: -7.8% (inactive) | viability decrease (inhibition) [7]: 21.6% (inactive) | viability decrease (inhibition) [8]: 16.6% (inactive) | inhibition [9]: -4.32% (inactive) | red/green cell ratio (normalised) [10]: 1 (inactive) | normalised cell number [10, 13]: 1.11 | normalised cell number [10, 14]: 1.11 | z-score [11, 15]: 0.0693 (inactive) and -0.542 (inactive) | z-score [11, 16]: -0.22 and -1.3 | log fold change Tl+ flux (F380Y): 0.0419 (inactive) | log fold change Tl+ flux (F380Y/beta1): -0.0217 (inactive) | log fold change Tl+ flux (F380Y/beta2Delta): 0.0321 (inactive) | log fold change Tl+ flux (F380Y/beta4): 0.0254 (inactive) | log fold change Tl+ flux [12]: -0.0267 (inactive) | log fold change Tl+ flux (R275C): 0.00709 (inactive) | log fold change Tl+ flux (R275C/beta1): -0.00083 (inactive)

CC(=O)OCC(CCn1cnc2cnc(N)nc21)COC(C)=O
nuclear beta-catenin stimulation ([1]; at 10 µM): 0.9% (inactive) | nuclear beta-catenin stimulation ([1]; stimulation, at 2 µM): 2.8% | insulin secretion stimulation [2]: 0.7% (inactive) | viability decrease [3]: -11.8% (inactive) | tube area decrease [4]: -3.2% (inactive) | GLP1 secretion stimulation [5]: 0.4% (inactive) | inhibition of viability [6]: -2.1% (inactive) | viability decrease (inhibition) [7]: 15.5% (inactive) | viability decrease (inhibition) [8]: -9.1% (inactive) | inhibition [9]: -8.38% (inactive) | red/green cell ratio (normalised) [10]: 0.92 (inactive) | normalised cell number [10, 13]: 1.23 | normalised cell number [10, 14]: 1.14 | z-score [11, 15]: -0.188 (inactive) and -0.285 (inactive) and 0.439 (inactive) | z-score [11, 16]: -0.751 and -0.17 and -0.227 | log fold change Tl+ flux (F380Y): 0.0311 (inactive) | log fold change Tl+ flux (F380Y/beta1): 0.035 (inactive) | log fold change Tl+ flux (F380Y/beta2Delta): -0.0244 (inactive) | log fold change Tl+ flux (F380Y/beta4): 0.0232 (inactive) | log fold change Tl+ flux [12]: 0.0418 (inactive) | log fold change Tl+ flux (R275C): -0.0357 (inactive) | log fold change Tl+ flux (R275C/beta1): 0.0343 (inactive)

CCc1nc(N)nc(N)c1-c1ccc(Cl)cc1
nuclear beta-catenin stimulation ([1]; at 10 µM): 72.4% (active) | nuclear beta-catenin stimulation ([1]; stimulation, at 2 µM): 69.7% | insulin secretion stimulation [2]: 1.3% (inactive) | viability decrease [3]: 18.7% (inactive) | tube area decrease [4]: 16.8% (inactive) | GLP1 secretion stimulation [5]: -0.3% (inactive) | inhibition of viability [6]: 56.7% (active) | viability decrease (inhibition) [7]: 95.5% (active) | viability decrease (inhibition) [8]: 35% (inactive) | inhibition [9]: 5.34% (inactive) | red/green cell ratio (normalised) [10]: 0.84 (inactive) | normalised cell number [10, 13]: 0.9 | normalised cell number [10, 14]: 0.75 | z-score [11, 15]: -0.337 (inactive) and 1.11 (inactive) | z-score [11, 16]: 0.731 and -0.178 | log fold change Tl+ flux (F380Y): 0.0572 (inactive) | log fold change Tl+ flux (F380Y/beta1): -0.116 (inactive) | log fold change Tl+ flux (F380Y/beta2Delta): 0.0521 (inactive) | log fold change Tl+ flux (F380Y/beta4): -0.0112 (inactive) | log fold change Tl+ flux [12]: -0.0172 (inactive) | log fold change Tl+ flux (R275C): -0.00785 (inactive) | log fold change Tl+ flux (R275C/beta1): -0.00379 (inactive)
